Bioassay records as filed in PubChem BioAssay.
IkB sig inh: IkB Signaling | ABC-DLBCL IkBa-CBG/CBR dual luciferase ratio, 4 h; response scale: scaled: untreated 0%, proteasome inhibitor 100% | Potency, µM (doses to about 57.1 µM), inactives show at the top dose IkBa stabilization activation | hit rate 0.04% among 110,000 | AID 445, 2006; active = well fitted curve in the direction sought with a large enough effect in the signal ratio, not every such curve was filed as active; inconclusive = small, poorly fitted or top-dose-only effect, or a change in a side signal; the % refers to the signal ratio;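 also: the direction sought is a rising ratio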
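In this assay, an IκBα–CBG68 fusion accumulates when IKK-driven degradation is blocked; native CBR normalizes for cell number. OCI-Ly3 cells were treated 4 h with compound and doxycycline, then green and red light read after Chroma-Glo addition.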
p53ts 39C tox: qHTS Screen for Compounds that Selectively Target Cancer Cells with p53 Mutations: Cytotoxicity of p53ts Cells at the Nonpermissive Temperature | hit rate 1.5% among 130,000 | H1299-p53A138V viability at 39C, ATP luminescence, 24 h | AID 902, 2007 | Potency, µM (titrated, usually from 46.1 µM), for the others: top-dose activity change, negative = cell killing, actives largely listed as cytotoxic; also: % is scaled to controls: 0 for no effect and ±100 for the full control effect; nearly all actives have a fitted effect of over 55% in size
Imprint erasure: qHTS Assay for Compounds that Induce Erasure of Genomic Imprints. hit rate 0.02% among 110,000. mouse ES Peg3-LacZ reporter, beta-gal luminescence, 40 h. Potency, µM (titrated, usually from 60.7 µM), for inactives: at the highest dose activity change, positive = activation, actives largely listed as activators. AID 1948, 2009
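Gelatin-coated wells received 300 freshly trypsinized female ES cells with a Peg3LacZ-Neo reporter on the maternal allele, then incubated 40 hours at 37C. BetaGlo was added for 5 minutes at room temperature before a single luminescence read.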
p53ts 32C kill: qHTS Screen for Compounds that Selectively Target Cancer Cells with p53 Mutations: Cytotoxicity of p53ts Cells at the Permissive Temperature; H1299-p53A138V at 32C, ATP luminescence viability, 24 h; Potency, µM (highest dose often 46.1 µM), inactives show top-dose activity change, negative = cytotoxicity, actives largely listed as cytotoxic; hit rate 0.93% among 130,000;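 also: 0% = DMSO and -100% = full killing by reference compound; nearly all actives have a fitted effect of over 55% in size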
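Viability by ATPlite luminescence after 24 h compound treatment (up to 46 uM) at the permissive 32C. Cells are H1299 carrying p53 A138V. Scale runs from DMSO basal to 100 uM tamoxifen as full kill; AC50 from Hill fits.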
Starred values were filed as active, the others as inactive; [ ] = remark or other dose. A selection: hits, their analogues and other compounds. The true share with any hit is near 1.6%. Unless noted, calls follow the shape of the dose curve; as a rule, active = well fitted curve in the direction sought with a large enough effect; inconclusive = small, poorly fitted or top-dose-only effect, or another doubt; inactive = no such curve, though single readings can be large; an effect the other way counts as inactive or inconclusive. Potency is read from the fitted curve at half-maximal effect.

`Cc1nc2cc(C(F)(F)F)ccc2n1C1CCN(Cc2nnnn2Cc2ccc3c(c2)OCO3)CC1` gave IkB sig inh inconclusive, p53ts 39C tox 20µM*, Imprint erasure -19% and p53ts 32C kill -22%.
CC(=O)Oc1c2c(c(CC=C(C)C)c3c1C(=O)C1=CC4CC5C(C)(C)OC(C/C=C(\C)C(=O)O)(C4=O)[C@]15O3)OC(C)(CCC=C(C)C)C=C2 (some centres undefined) was read as p53ts 39C tox 4µM*, Imprint erasure -43% and p53ts 32C kill 4µM*.
`CC[C@@H]1CN2CCc3cc(OC)c(OC)cc3[C@H]2C[C@@H]1C[C@@H]1NCCc2cc(OC)c(OC)cc21` gave IkB sig inh inconclusive, p53ts 39C tox inconclusive and p53ts 32C kill 10%.
CC(C)[C@@]1(NC(=O)[C@@H]2C=C3c4cccc5[nH]cc(c45)C[C@@H]3N(C)C2)O[C@]2(O)[C@H]3CCCN3C(=O)[C@H](Cc3ccccc3)N2C1=O was read as IkB sig inh 0%.
C[C@@H](Cc1cccc(C(F)(F)F)c1)NCCCc1ccccc1 was read as IkB sig inh inconclusive, p53ts 39C tox 25µM*, Imprint erasure -23% and p53ts 32C kill -5%.
[CH3][Hg][Cl] was read as IkB sig inh inconclusive, p53ts 39C tox 16µM*, Imprint erasure -46% and p53ts 32C kill 9%[1.84 µM].
Screening COC(=O)C1CN(C#N)N(c2ccc(Cl)cc2)C12c1ccccc1-c1ccccc12 (centres undefined) returned p53ts 39C tox 11µM* and p53ts 32C kill 4µM*.
CCCCCC[C@H]1C(=O)O[C@@H](C)[C@H](NC(=O)c2cccc(NC=O)c2O)C(=O)O[C@@H](C)[C@@H]1OC(=O)CC(C)C was read as IkB sig inh 6%[11.4 µM].
`CO[C@@H](C)[C@](O)(C(=O)OC1=CCN2CC[C@H](O)[C@H]12)C(C)C` gave IkB sig inh 3%[11.4 µM].
`CC(=O)N1C[C@@H]2C[C@H](C1)c1cccc(=O)n1C2` gave IkB sig inh 2%[11.4 µM].
Screening C[C@@H]1O[C@@H](O[C@H]2C[C@@H](O)[C@]3(CO)[C@@H]4[C@@H](O)C[C@]5(C)[C@H](C6=CC(=O)OC6)CC[C@@]5(O)[C@H]4CC[C@@]3(O)C2)[C@H](O)[C@H](O)[C@@H]1O returned IkB sig inh -8%.
